# Records with an inconclusive call do not appear. Where a structure was tested more than once in an assay, its records may differ in their call. Activity calls are given as the source filed them. The calls were made as follows, unless noted: active = hit-call score of the fitted dose curve at least 0.9, where 1 is the maximum; inactive = score below 0.9.
# How the values were obtained:
# [1] = read-out: Interleukin-8 (IL8), CXCL8 (gene 3576); test: BSK_3C_IL8: BioMAP Diversity Plus: 3C Assay for Interleukin-8 (IL8) Biomarker Activity (AID 2283020); details: primary human endothelial cells (HUVEC); actives raise or lower the signal
# Method in brief: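 Using DMSO-treated wells as the baseline, bidirectional curve fitting was applied to ELISA-measured IL-8 from human umbilical vein endothelial cultures sampled 24 h after compound addition.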
# [2] = read-out: Monokine induced gamma interferon (MIG), CXCL9 (gene 4283); test: BSK_3C_MIG: BioMAP Diversity Plus: 3C Assay for Monokine induced gamma interferon (MIG) Biomarker Activity (AID 2283021); details: primary human endothelial cells (HUVEC); actives raise or lower the signal;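 as to AC50: MIG protein level measured by immunoassay in the treated endothelial cultures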
# Method in brief: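 ELISA-measured MIG in dosed HUVEC 3C cultures at 24 h, analysed by bidirectional fitting with DMSO defining baseline activity.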
# [3] = BSK_3C_SRB: Viability Assessment in the BioMAP Diversity Plus: 3C Assay (AID 2283023); details: primary human endothelial cells (HUVEC);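 also: fitted both ways against DMSO so a hit may be signal rise or drop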
# Method in brief: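 Human umbilical vein endothelial cells in the 3C system, treated 24 h. Total protein measured by 0.1% sulforhodamine B staining after 10% TCA fixation, read at 560 nm; bidirectional fit versus DMSO.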
# [4] = read-out: Matrix Metallopeptidase 1 (MMP1), MMP1 (gene 4312); test: BSK_BE3C_MMP1: BioMAP Diversity Plus: BE3C Assay for Matrix Metallopeptidase 1 (MMP1) Biomarker Activity (AID 2283024); details: primary human bronchial epithelial cells; actives raise or lower the signal
# Method in brief: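 In this multiplexed primary-cell system, human bronchial epithelium received chemicals for 24 h before an ELISA for MMP1. Values reflect bidirectional fits normalised to the DMSO baseline.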
# [5] = BSK_3C_Vis: BioMAP Diversity Plus: 3C Assay for Morphology Visualization (AID 2283025); details: primary human endothelial cells (HUVEC);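 also: fitted both ways so gain or loss versus DMSO counts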;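 as to AC50: light microscopy image of cell morphology used as background control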
# Method in brief: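 Light-microscopy morphology readout, 24 h exposure, human primary umbilical vein endothelium; analysed relative to DMSO with bidirectional fitting.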
# [6] = read-out: Pselectin, SELP (gene 6403); test: BSK_4H_Pselectin: BioMAP Diversity Plus: 4H Assay for Pselectin Biomarker Activity (AID 2283026); details: primary human endothelial cells (HUVEC); actives raise or lower the signal
# Method in brief: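 Bidirectional fits against DMSO gave the endpoint. Cells: primary human umbilical vein endothelium, chemical-treated for 24 h before ELISA detection of P-selectin.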
# [7] = BSK_4H_SRB: Viability Assessment in the BioMAP Diversity Plus: 4H Assay (AID 2283027); details: primary human endothelial cells (HUVEC);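 also: cells exposed to compound for 24 h before staining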;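 as to AC50: curves fitted both ways versus DMSO so AC50 may be loss or gain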
# Method in brief: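 Cytotoxicity read-out in primary human endothelial cells: after 24 h compound exposure, cells were TCA-fixed (10%), stained with 0.1% SRB and absorbance taken at 560 nm. Values fitted in both directions relative to DMSO.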
# [8] = BSK_BE3C_SRB: Viability Assessment in the BioMAP Diversity Plus: BE3C Assay (AID 2283028); details: primary human bronchial epithelial cells;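 as to AC50: fitted both ways so AC50 may mark signal gain or loss versus DMSO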
# Method in brief: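 Human bronchial epithelial primary cells in confluent culture, 24 h after chemical dosing; total protein by 0.1% SRB staining after 10% TCA fixation, read at 560 nm. Bidirectional fitting versus DMSO baseline.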
# [9] = read-out: Thrombomodulin, THBD (gene 7056); test: BSK_3C_Thrombomodulin: BioMAP Diversity Plus: 3C Assay for Thrombomodulin Biomarker Activity (AID 2283029); details: primary human endothelial cells (HUVEC); actives raise or lower the signal
# Method in brief: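 In a multiplexed primary-cell system, human umbilical vein endothelium received chemical and was assayed 24 h later for thrombomodulin by ELISA. Parallel cultures were SRB-stained (0.1% SRB after 10% TCA fixation, read at 560 nm) to flag cytotoxicity.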
# [10] = read-out: Urokinase-type plasminogen activator receptor (uPAR), PLAUR (gene 5329); test: BSK_4H_uPAR: BioMAP Diversity Plus: 4H Assay for Urokinase-type plasminogen activator receptor (uPAR) Biomarker Activity (AID 2283030); details: primary human endothelial cells (HUVEC); actives raise or lower the signal
# Method in brief: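 Human umbilical vein endothelial cells in the 4H system, 24 h after chemical dosing. Cell-surface uPAR measured by ELISA, fitted in both directions versus DMSO; cytotoxicity checked by SRB total protein in parallel cultures.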
# [11] = read-out: Human Leukocyte Antigen - DR isotype (HLADR), HLA-DRA (gene 3122); test: BSK_BE3C_HLADR: BioMAP Diversity Plus: BE3C Assay for Human Leukocyte Antigen - DR isotype (HLADR) Biomarker Activity (AID 2283032); details: primary human bronchial epithelial cells; actives raise or lower the signal
# Method in brief: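 BioMAP BE3C format: human bronchial epithelium, 24 h compound treatment, ELISA detection of HLA-DR, with bidirectional analysis relative to DMSO.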
# [12] = read-out: Vascular cell adhesion molecule 1 (VCAM1), VCAM1 (gene 7412); test: BSK_4H_VCAM1: BioMAP Diversity Plus: 4H Assay for Vascular cell adhesion molecule 1 (VCAM1) Biomarker Activity (AID 2283033); details: primary human endothelial cells (HUVEC); actives raise or lower the signal;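 as to outcome: cell-surface VCAM-1 protein measured by ELISA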
# Method in brief: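 In this human endothelial (HUVEC) system, biomarker ELISA was run 24 h after compound addition, and total protein in parallel wells was assessed by SRB at 560 nm; DMSO served as negative control.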
# [13] = read-out: Interferon-gamma inducible Protein 10 (IP10), CXCL10 (gene 3627); test: BSK_BE3C_IP10: BioMAP Diversity Plus: BE3C Assay for Interferon-gamma inducible Protein 10 (IP10) Biomarker Activity (AID 2283034); details: primary human bronchial epithelial cells; actives raise or lower the signal
# Method in brief: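 BE3C cells (human bronchial epithelial, primary); 24 h exposure; ELISA for IP-10; DMSO-referenced bidirectional fit.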
# [14] = read-out: Monokine induced gamma interferon (MIG), CXCL9 (gene 4283); test: BSK_BE3C_MIG: BioMAP Diversity Plus: BE3C Assay for Monokine induced gamma interferon (MIG) Biomarker Activity (AID 2283035); details: primary human bronchial epithelial cells; actives raise or lower the signal;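 as to outcome: MIG protein measured by ELISA in BE3C cultures after 24 h of dosing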
# Method in brief: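 ELISA quantified MIG after 24 h exposure of primary bronchial epithelial cultures, analysed in both directions relative to DMSO. Cytotoxicity tracked in parallel cultures by sulforhodamine B staining.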
# [15] = read-out: Transforming growth factor beta 1 (TGFb1), TGFB1 (gene 7040); test: BSK_BE3C_TGFb1: BioMAP Diversity Plus: BE3C Assay for Transforming growth factor beta 1 (TGFb1) Biomarker Activity (AID 2283036;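 as to outcome: TGF-b1 protein level measured by ELISA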); details: primary human bronchial epithelial cells; actives raise or lower the signal
# Method in brief: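 TGF-b1 measured via ELISA, 24 h after chemical dosing of human bronchial epithelial cells (BE3C). Overt cytotoxicity assessed in parallel by SRB (0.1%, TCA-fixed, 560 nm); analysis bidirectional relative to DMSO.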
# [16] = read-out: Plasminogen activator inhibitor-1 (PAI1), SERPINE1 (gene 5054); test: BSK_BE3C_PAI1: BioMAP Diversity Plus: BE3C Assay for Plasminogen activator inhibitor-1 (PAI1) Biomarker Activity (AID 2283037); details: primary human bronchial epithelial cells; actives raise or lower the signal
# Method in brief: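 In this multiplexed primary-cell system, bronchial epithelial cells receive test chemical and are sampled at 24 h. PAI-1 is read by ELISA, with DMSO serving as negative control for bidirectional fitting.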
# [17] = read-out: urokinase plasminogen activator (uPA), PLAU (gene 5328); test: BSK_BE3C_uPA: BioMAP Diversity Plus: BE3C Assay for urokinase plasminogen activator (uPA) Biomarker Activity (AID 2283038); details: primary human bronchial epithelial cells; actives raise or lower the signal;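 as to outcome: uPA protein level quantified by ELISA in cell cultures; uPA read one day after compound addition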
# Method in brief: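 Primary human bronchial epithelial cells, uPA measured by ELISA 24 h after dosing. Bidirectional change relative to DMSO; cytotoxicity checked in parallel cultures by sulforhodamine B total-protein staining.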
# [18] = target: human Vitamin D Receptor (VDR), VDR (gene 7421) (UniProt P11473); test: ATG_VDR_TRANS: Attagene TRANS-FACTORIAL HepG2 Assay for human Vitamin D Receptor (VDR) (AID 2283022; active = hit-call score of the fitted dose curve at least 0.9, where 1 is the maximum)
# Method in brief: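 HepG2 cells were transiently transfected with GAL4-UAS reporter units and a chimeric VDR-Gal4 construct, then dosed for 24 hours. Reporter mRNA was quantified by RT-PCR, fluorescent labeling, HpaI digestion and capillary electrophoresis; gain of signal analysed vs DMSO.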
# human Vitamin D Receptor (VDR), VDR (gene 7421), sequence (P11473 whole entry, looked up, the tested form may be a part): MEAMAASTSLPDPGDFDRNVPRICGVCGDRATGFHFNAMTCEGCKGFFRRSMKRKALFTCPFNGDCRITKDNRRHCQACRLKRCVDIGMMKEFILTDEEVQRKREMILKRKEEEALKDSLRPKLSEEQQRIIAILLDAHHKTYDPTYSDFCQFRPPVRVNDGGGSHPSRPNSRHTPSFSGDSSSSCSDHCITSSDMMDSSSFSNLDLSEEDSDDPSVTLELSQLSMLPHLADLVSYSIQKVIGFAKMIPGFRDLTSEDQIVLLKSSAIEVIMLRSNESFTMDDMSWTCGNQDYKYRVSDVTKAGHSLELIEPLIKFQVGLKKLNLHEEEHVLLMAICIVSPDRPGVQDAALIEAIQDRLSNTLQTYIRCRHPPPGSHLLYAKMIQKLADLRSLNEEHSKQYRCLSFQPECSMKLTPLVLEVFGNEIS
smiles,measurement,setting,value
O=S1(=O)CC(Cl)(Cl)C(Cl)(Cl)C1,AC50,[1],0.548 µM (active)
same,AC50,[2],1.34 µM (active)
same,AC50,[3],5.02 µM (active)
same,AC50,[4],2.15 µM (active)
same,AC50,[5],20 µM (active)
same,AC50,[6],0.194 µM (active)
same,AC50,[7],0.992 µM (active)
same,AC50,[8],1.18 µM (active)
same,outcome,[9],inactive
same,AC50,[10],0.921 µM (active)
same,AC50,[11],0.96 µM (active)
same,AC50,[12],0.582 µM (active)
same,AC50,[13],1.07 µM (active)
same,AC50,[14],2.04 µM (active)
same,AC50,[15],0.582 µM (active)
same,AC50,[16],1.61 µM (active)
same,AC50,[17],1.08 µM (active)
COC(=O)c1ccc(C(=O)OC)cc1,outcome,[1],inactive
same,outcome,[2],inactive
same,outcome,[18],inactive
same,outcome,[3],inactive
same,outcome,[4],inactive
same,outcome,[5],inactive
same,outcome,[6],inactive
same,outcome,[7],inactive
same,outcome,[8],inactive
same,outcome,[9],inactive
same,outcome,[10],inactive
same,outcome,[11],inactive
same,outcome,[12],inactive
same,outcome,[13],inactive
same,outcome,[14],inactive
same,outcome,[15],inactive
same,outcome,[16],inactive
same,outcome,[17],inactive
O=C(c1ccc(OCCN2CCCCC2)cc1)c1c(-c2ccc(O)cc2)sc2cc(O)ccc12,AC50,[1],20 µM (active)
same,AC50,[2],36.1 µM (active)
same,outcome,[18],inactive
same,AC50,[3],18.8 µM (active)
same,AC50,[4],32.2 µM (active)
same,AC50,[5],22.3 µM (active)
same,AC50,[6],25.2 µM (active)
same,AC50,[7],33.2 µM (active)
same,AC50,[8],38.1 µM (active)
same,outcome,[9],inactive
same,AC50,[10],25.3 µM (active)
same,AC50,[11],20.3 µM (active)
same,AC50,[12],34.5 µM (active)
same,AC50,[13],39.2 µM (active)
same,AC50,[14],37.2 µM (active)
same,AC50,[15],31.9 µM (active)
same,AC50,[16],22.4 µM (active)
same,AC50,[17],34 µM (active)
C=CC(=O)OCC(CO)(COC(=O)C=C)COC(=O)C=C,AC50,[1],0.303 µM (active)
same,AC50,[2],0.602 µM (active)
same,AC50,[3],0.294 µM (active)
same,AC50,[4],3.22 µM (active)
same,AC50,[5],0.174 µM (active)
same,AC50,[6],0.341 µM (active)
same,AC50,[7],0.566 µM (active)
same,AC50,[8],20 µM (active)
same,outcome,[9],inactive
same,AC50,[10],0.964 µM (active)
same,AC50,[11],0.336 µM (active)
same,AC50,[12],0.302 µM (active)
same,AC50,[13],0.818 µM (active)
same,AC50,[14],2.03 µM (active)
same,AC50,[15],1.4 µM (active)
same,outcome,[16],inactive
same,AC50,[17],0.631 µM (active)
CC(C)(CO)CO,outcome,[1],inactive
same,outcome,[2],inactive
same,outcome,[3],inactive
same,outcome,[4],inactive
same,AC50,[6],5.64 µM (active)
same,outcome,[6],inactive
same,outcome,[7],inactive
same,outcome,[8],inactive
same,outcome,[9],inactive
same,outcome,[10],inactive
same,outcome,[11],inactive
same,outcome,[12],inactive
same,AC50,[13],5.62 µM (active)
same,outcome,[13],inactive
same,AC50,[14],8.35 µM (active)
same,outcome,[14],inactive
same,outcome,[16],inactive
same,outcome,[17],inactive
